# Source: the supplement of paper PMC12669032
# Values joined by “and” are separate entries in the source; they are usually repeats but may differ in a detail not shown here. Identical values can stand only once.
# Test system: Roseburia intestinalis
# Test: growth AUC relative to DMSO control (median of replicates) (fraction); higher = more growth (less inhibition), active = hit call of the paper
# Settings: 20 µM; 24 h;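 active = AUC reduced over 20% with Padj below 0.05 in at least 2 of 3 replicates; inactive = otherwise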
# Summary of the method: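 Area under the growth curve was normalised to the plate median of solvent-only wells, except on the industrial chemical plate, where row and column medians were used. Curves came from gut bacterial monocultures grown anaerobically at 37 °C in mGAM with 20 µM compound (1% DMSO), starting at OD600 0.05 and read at OD600 every hour for 24 h. The minimum OD of each curve was set to 0, and values are medians of three biological replicates grown on separate days.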
row,SMILES,growth AUC
1,CCCSP(=O)(OCC)SCCC,1 (inactive)
2,Cc1cc(C2CC2)nc(Nc2ccccc2)n1,0.947 (inactive)
3,CNC(=O)/C(=N/OC)c1ccccc1Oc1ccccc1,1.04 (inactive)
4,ClC1C(Cl)C(Cl)C(Cl)C(Cl)C1Cl (configuration not stated),1.03 (inactive) and 1.04 (inactive) and 0.953 (inactive)
5,CC1(C)[C@H](C=C(Cl)Cl)[C@H]1C(=O)OCc1c(F)c(F)cc(F)c1F,0.946 (inactive)
6,COc1nc(C)nc(NC(=O)NS(=O)(=O)c2ccccc2CCC(F)(F)F)n1,0.98 (inactive)
7,CCN(CC)c1nc(C)cc(OP(=S)(OC)OC)n1,0.978 (inactive)
8,CCOC(=O)CCN(Cc1ccccc1)SN(C)C(=O)O/N=C(/C)SC,0.987 (inactive)
9,COc1cc(OC)n2nc(S(=O)(=O)Nc3c(Cl)ccc(C)c3Cl)nc2n1,0.999 (inactive)
10,O=P(OCCCl)(OCCCl)OCCCl,0.928 (inactive)
11,Clc1cc(Cl)c(Cl)cc1Cl,0.962 (inactive)
12,C=CC(N)=O,1.01 (inactive)
13,CNC(=O)Oc1cc(C)cc(C(C)C)c1,1.06 (inactive)
14,O=C(O)COc1cc(Cl)c(Cl)cc1Cl,0.966 (inactive)
15,CN(C(=O)COc1nc2ccccc2s1)c1ccccc1,1.08 (inactive)
16,CC1(C)C(C(=O)OC(C#N)c2cccc(Oc3ccccc3)c2)C1(C)C (configuration not stated),0.929 (inactive)
17,CCCCN(CC)c1c([N+](=O)[O-])cc(C(F)(F)F)cc1[N+](=O)[O-],1.04 (inactive)
